For the experiment, the system named is Trypanosoma brucei. The experiment is described as follows: Trypanosoma brucei 72 hour study. The arrangement: scale not given: in the data most compounds retested in dose-response had high values. Format: functional, organism-based.

Structures are written as SMILES. In all, about 66,000 compounds went through this assay and about 960 (1.5%) showed an effect of 50% or more. The sample holds strong results, similar compounds and a random draw of the others, so the mix is not that of the screen.

In the case of `Cc1occc1C(=O)NCC(=O)NCCCOc1ccc(F)cc1`, the “Percent Effect” value (30 µM, 30.03 µM) is reported as -42.11%.
Regarding `C[C@@]1(O)CCN(Cc2cc[nH]n2)C[C@H]1Oc1cccc(F)c1`, under “30.3 µM, […]”, the “Percent Effect” value is reported as 13.98%.
The same measure, in the same setting: for `CC(=O)N1CCC(NC(=O)Cc2csc(C(C)(C)C)n2)CC1` the value was -5.92%.
Same read-out and setting: for `COc1ccc(CN2CCC3(CC2)CCN(CC(C)C)C3=O)cc1.O=C(O)C(F)(F)F` the value was 0.8917%; for `Cc1cc(N2CCN(C(=O)[C@@H]3C[C@@H]4C=C[C@H]3C4)CC2)nc2ccccc12`, 18.47%; for `Cc1cccc(CN2Cc3ncn(C)c3C(COCC(=O)N(C)C)C2)n1.O=C(O)C(F)(F)F.O=C(O)C(F)(F)F.O=C(O)C(F)(F)F` (centres undefined), -54.51%.
As to `CCNC(=O)[C@@H]1C[C@H](N)CN1Cc1ccc(-c2cc[nH]n2)o1`, the “Percent Effect” value (30.3 µM, […]) was -17.36%.
Regarding `COc1ccccc1CNc1ncc(-c2cc(C)no2)c(C(C)C)n1`, the “Percent Effect” value (30.3 µM, […]) amounted to -4.15%.
In the case of `Cc1cccc(CNC2CCCc3c2cnn3C)c1.Cl` (centres undefined), the “Percent Effect” value (30 µM, 30.03 µM) is 5.756%.
As to `CNC(=O)COC1COC2(CCN(Cc3cccnc3OC)CC2)C1.O=C(O)C(F)(F)F` (centres undefined), where the note is “30.3 µM, […]”, the “Percent Effect” value is on record as -30.72%.
On the same count and under the same terms, then `O=C(c1ccc(=O)[nH]c1)N1CCC(Oc2cccc(C(F)(F)F)c2)CC1`, with 9.238%.
Still for that read-out and setting: then `C[C@@H](N)C(=O)N1CC2(CCNCC2)c2cc(Cl)ccc21.Cl.Cl`, with 51.33%; and `CS(=O)(=O)NCC1CCCN(C(=O)c2cc3ccccc3o2)C1` (centres undefined), with 1.962%; and `CC(C)NC1CCc2[nH]c(=O)ccc2C1.O=C(O)C(F)(F)F` (centres undefined), with -14.11%.
As for `O=c1[nH]ncc(NCCOc2ccc3c(c2)CCC3)c1Cl`, the “Percent Effect” value (30 µM, 30.03 µM) is recorded as 6.404%.
As to `CCCC(=O)N(C)Cc1nc(N2CCCC2)ncc1-c1ccncc1.Cl`, the “Percent Effect” value (30.3 µM, […]) came out at 24.09%.
For `CCSc1cncc(N2CCC(C(=O)Nc3ccccn3)CC2)n1`, the “Percent Effect” value (30.3 µM, […]) is listed as 12.36%.
As for `Cc1cc(C)n(CCCn2cncc2-c2ccc3c(c2)CC(C)N3C)n1.Cl` (centres undefined), the “Percent Effect” value (30.3 µM, […]) is recorded as 83.42%.
On the same count and under the same terms, for `CCOC(=O)C1CCCN(Cc2c[nH]nc2-c2cc3ccccc3o2)C1` (centres undefined) the value was 15.89%.
Turning to `O=C(NCCc1cccs1)[C@H]1CO[C@H]2CCN(C3CCC3)C[C@H]2C1.O=C(O)C(F)(F)F`, where the note is “30.3 µM, […]”, the “Percent Effect” value is on record as -77.19%.
Regarding `Cc1ccc(C)c(NC(=O)N2C[C@H](N(C)C)C[C@H]2CO)c1`, the “Percent Effect” value (30 µM, 30.03 µM) is listed as -61.25%.
For the molecule `NCC(CO)Cc1ccc(OC(F)(F)F)cc1` (centres undefined), the “Percent Effect” value (30 µM, 30.03 µM) was -40.47%.
The same measure, in the same setting: then `CNC(=O)NCC(CO)Cc1cccc(OC(F)(F)F)c1` (centres undefined), with -27.06%.
Still for that read-out and setting: for `NCC(CO)Cc1cccc(OC(F)(F)F)c1` (centres undefined) the value was 97.23%.

These data come from ChEMBL document CHEMBL3988442, “University of Dundee, Small-Polar-MMV Screening Library” (2021).
